# Measured values reported in PubChem BioAssay (EPA / NIEHS).
# Active and inactive are the calls of the source. How the source made its calls: active means hit-call score of the fitted dose curve at least 0.9, where 1 is the maximum; inactive means score below 0.9.
# Read-out: matrix metalloproteinase-10 (MMP10), MMP10 (gene 4319)
# Assay: LTEA_HepaRG_MMP10: Life Technologies and Expression Analysis (LTEA) Assay for matrix metalloproteinase-10 (MMP10) using HepaRG (AID 2283517)
# Settings: mRNA level, 48 h; actives raise or lower the signal
# Procedure, shortened: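 Differentiated HepaRG cells in serum-free induction medium exposed 48 h in duplicate to 8-point half-log series up to 100 uM in 0.5% DMSO. mRNA quantified by qRT-PCR, normalised to ACTB, GAPDH, POLR2A; bidirectional fit versus DMSO.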
row,SMILES,outcome
1,Cc1ccc(N)cc1N,inactive
2,CCOc1ccc(C(C)(C)COCc2cccc(Oc3ccccc3)c2)cc1,inactive
3,c1cc2c3c(cccc3c1)CC2,inactive

# Read-out: MYC, MYC (gene 4609)
# Assay: LTEA_HepaRG_MYC: Life Technologies and Expression Analysis (LTEA) Assay for MYC using HepaRG (AID 2283518)
# Settings: mRNA level, 48 h; actives raise or lower the signal
# Procedure, shortened: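 Cells are thawed, plated and cultured 48 h, then treated for 48 h with test chemicals (eight half-log concentrations from 100 uM, 0.5% DMSO vehicle). RNA is isolated and MYC expression quantified by qRT-PCR against three housekeeping genes.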
SMILES,outcome,AC50
Nc1cc2c3c(c1)C(c1ccccc1)=N[C@@H](NC(=O)c1cccnc1)C(=O)N3CC2,inactive,–
c1nc[nH]n1,–,0.104 µM (active)
CCC(C)(C)c1ccc(O)cc1,inactive,–
CCOP(=S)(OCC)SCSCC,inactive,–
CCNc1nc(Cl)nc(NC(C)(C)C)n1,inactive,–
CCOC(=O)c1ccccc1C(=O)OCC,inactive,–
CCOP(=S)(Oc1ccc([N+](=O)[O-])cc1)c1ccccc1 (stereo not given),inactive,–
Nc1ccc(Cl)cc1,inactive,–
Cc1ccc(N)cc1N,inactive,–
CCOc1ccc(C(C)(C)COCc2cccc(Oc3ccccc3)c2)cc1,inactive,–
ClC1=C(Cl)C2(Cl)C3C(Cl)C(Cl)CC3C1(Cl)C2(Cl)Cl (stereo not given),–,50 µM (active)
CCCCN(CCCC)N=O,inactive,–
c1ccc(OP(Oc2ccccc2)Oc2ccccc2)cc1,inactive,–
CCC1(c2ccccc2)C(=O)N=C(O)NC1=O (stereo not given),inactive,–
Cc1cccc(N)c1,inactive,–
CC(C)(C)OOC(C)(C)C,inactive,–
CCCCCCCc1ccc(O)cc1,inactive,–
ClC(Cl)c1ccccc1,inactive,–
CCCCN(CCCC)SN(C)C(=O)Oc1cccc2c1OC(C)(C)C2,inactive,–
c1cc2c3c(cccc3c1)CC2,inactive,–
CN(C)C(=O)Cl,inactive,–

# Read-out: matrix metalloproteinase-3 (MMP3), MMP3 (gene 4314)
# Assay: LTEA_HepaRG_MMP3: Life Technologies and Expression Analysis (LTEA) Assay for matrix metalloproteinase-3 (MMP3) using HepaRG (AID 2283519)
# Settings: mRNA level, 48 h; actives raise or lower the signal
# Procedure, shortened: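 HepaRG cells (~100,000/well) in serum-free induction medium were dosed in duplicate for 48 h with an 8-point half-log series from 100 uM, 0.5% DMSO. MMP3 mRNA was quantified by Fluidigm TaqMan qRT-PCR, normalized to three housekeeping genes.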
SMILES,outcome,AC50
Nc1cc2c3c(c1)C(c1ccccc1)=N[C@@H](NC(=O)c1cccnc1)C(=O)N3CC2,inactive,–
c1nc[nH]n1,–,0.0899 µM (active)
CCC(C)(C)c1ccc(O)cc1,inactive,–
CCOP(=S)(OCC)SCSCC,inactive,–
CCNc1nc(Cl)nc(NC(C)(C)C)n1,inactive,–
CCOC(=O)c1ccccc1C(=O)OCC,inactive,–
CCOP(=S)(Oc1ccc([N+](=O)[O-])cc1)c1ccccc1 (stereo not given),inactive,–
Nc1ccc(Cl)cc1,inactive,–
Cc1ccc(N)cc1N,inactive,–
CCOc1ccc(C(C)(C)COCc2cccc(Oc3ccccc3)c2)cc1,inactive,–
ClC1=C(Cl)C2(Cl)C3C(Cl)C(Cl)CC3C1(Cl)C2(Cl)Cl (stereo not given),–,23.6 µM (active)
CCCCN(CCCC)N=O,inactive,–
c1ccc(OP(Oc2ccccc2)Oc2ccccc2)cc1,inactive,–
CCC1(c2ccccc2)C(=O)N=C(O)NC1=O (stereo not given),inactive,–
Cc1cccc(N)c1,inactive,–
CC(C)(C)OOC(C)(C)C,inactive,–
CCCCCCCc1ccc(O)cc1,inactive,–
ClC(Cl)c1ccccc1,inactive,–
CCCCN(CCCC)SN(C)C(=O)Oc1cccc2c1OC(C)(C)C2,inactive,–
c1cc2c3c(cccc3c1)CC2,inactive,–
CN(C)C(=O)Cl,inactive,–
